Screening results: PubChem, Center for Chemical Genomics, University of Michigan
Dicer processing: inhibitors of human Dicer processing of pre-microRNA | cat-ELCCA pre-miR-21 Dicer processing, chemiluminescence; active compounds read high | Q9UPY3 | z-score at 25 µM | 6% of 47,000 active; in the data active = z-score above about 3, passing the limit was not always enough;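 note: plate controls were vehicle for no effect and no enzyme for full effect; higher signal means more uncleaved substrate so more Dicer inhibition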
* marks the source's active call; other numbers are inactive results. This excerpt belongs to a sample that is enriched for hits.

SMILES | Dicer processing
COC(=O)c1cc(S(=O)(=O)C(C)C)c(S(C)=O)s1 (stereo not drawn) | -1.4
Clc1ccc2sc(Sc3ccccc3)nc2c1 | -0.68
C[C@H](CCC(=O)O)[C@H]1CC[C@H]2[C@@H]3C[C@@H](O)C4=C[C@@H](O)CC[C@]4(C)[C@H]3CC[C@]12C | 0.98
COc1ccc(C2Nc3ccc(C)cc3-c3cc(C)nn32)c(OC)c1 (stereo not drawn) | 0.75
c1cc(-c2noc(-c3cccs3)n2)cc(-n2cccc2)c1 | -0.47
Cc1cc(N2C(=O)CC3(CCCC3)CC2=O)ccc1Br | 3.2*
COC(=O)C1=C(C)NC2=C(C(=O)CC(C)(C)C2)C1c1cc2c(cc1Br)OCO2 (stereo not drawn) | 0.96
Cc1c(OCc2ccccc2)cccc1[N+](=O)[O-] | -0.77
CC1CCC(C(C)C)/C(=N/NC(=O)CC#N)C1 (stereo not drawn) | 0.84
N#Cc1c(NC(=O)c2ccccc2F)sc2c1CCCC2 | 0.51
CN(C)CCCNCc1cccn1C | 3.1*
Cc1cc(C)cc(NC(=O)c2cc3n(n2)C(C(F)(F)F)CC(c2ccco2)N3)c1 (stereo not drawn) | 1.7
CCOC(=O)C(C(=O)OCC)c1c([N+](=O)[O-])c(=O)n(C)c2ccccc12 | -1.6
NCCCS(=O)(=O)O | 0.89
Cc1n[nH]c(=O)nc1NCC1CCCO1 (stereo not drawn) | 5.8*
Cc1ccc2oc(-c3ccco3)c(O)c(=O)c2c1 | -2.9
O=C(CC1SC(=Nc2cccc(F)c2)NC1=O)Nc1cc(Cl)ccc1Cl (stereo not drawn) | 0.77
CN(C(=O)c1cc2c(n(-c3ccccc3)c1=O)CCCC2=O)c1ccc(O)cc1 | -0.88
Brc1ccc2[nH]c3nc(SCc4ccccc4)nnc3c2c1 | 0.01
Cc1ccn2c(-c3csc(Nc4ccc(O)cc4)n3)c(C)nc2c1 | 7.1*
O=C(Nc1ccc(Cl)cc1)N1N=C2c3ccccc3CCC2C1c1cccs1 (stereo not drawn) | -0.38
Clc1nc(NCCN2CCOCC2)nc(NC2CCCCC2)n1 | 1.7
Cc1c(C(=O)Nc2ccccc2)c(-c2ccc(Cl)cc2Cl)nn1-c1ccc([N+](=O)[O-])cc1 | -0.56
Cc1ccc(Cl)c(Nc2ccccc2C(=O)O)c1Cl | -0.38
CCCOc1ccc(C(C)(O)CN2CCOCC2)cc1 (stereo not drawn) | -0.22
SMILES | Dicer processing
Cc1cc(C)n2nc3c(c(C)cc(C)[n+]3-c3ccccc3)c2n1 | -3.4
CCOC(=O)C(=CNc1ccc(F)c(C#N)c1)C(=O)OCC | 3.4*
C=CCNC(=O)CCSc1nc(-c2ccc3c(c2)OCO3)cc(C(F)(F)F)n1 | 0.71
COC(=O)c1cn(C(=O)c2cnn3c(C(F)F)cc(-c4ccccc4)nc23)c2ccccc12 | 2.3
COc1ccc2c(c1)CCc1sc(NC(=O)c3ccco3)nc1-2 | 3.1*
Cc1ccc(C(Nc2cccc(C)n2)c2ccc3cccnc3c2O)cc1 (stereo not drawn) | 17*
CCOC(=O)c1oc2ccc(OC)cc2c1CSc1ccccn1 | 4*
O=C(O)c1nc(-c2ccccc2)n(-c2ccccc2)n1 | 5.4*
NC(=O)c1sc(-c2ccccc2)cc1NS(=O)(=O)c1ccc(F)cc1 | -0.57
Clc1ccc(-c2noc(CN3CCC(Cc4ccccc4)CC3)n2)cc1 | 1.4
NS(=O)(=O)c1ccc(NC(=O)CCC(=O)O)cc1 | 3.4*
Cc1nn(-c2ccccc2)c(C)c1-c1ccccc1O | 0.59
CCOC(=O)c1cc(OC(=O)c2cccs2)n(-c2ccccc2)n1 | -0.53
O=C(NCc1cccs1)c1cc2n(n1)C(C(F)(F)F)CC(c1ccc(Cl)cc1)N2 (stereo not drawn) | 0.44
COC(=O)c1cc(OC)c(OC)cc1NC(=O)Nc1ccccc1 | -0.33
Cc1ccc2c(c1)C(O)(CC(=O)c1ccccc1)C(=O)N2 (stereo not drawn) | -0.19
CC(=O)c1oc2nc3c(c(-c4ccc(Cl)cc4)c2c1N)CCc1ccccc1-3 | 2.9
CC(C)Nc1nc(NC(C)C)nc(Oc2ccc(=O)n(-c3ccccc3)n2)n1 | -0.04
O=C(CSc1nc2ncccc2[nH]1)Nc1cccc(Cl)c1 | -0.46
CN(NC(=O)/C=C/C(=O)O)c1cc(C(F)(F)F)ccn1 | 0.41
CCCCOC(=O)Oc1ccc2c(=O)c(Oc3ccc(C)cc3)coc2c1 | 3.5*
COc1ccc(OS(=O)(=O)c2ccc(C)cc2)c(Br)c1 | 0.76
Clc1ccc(-c2nc3ccccc3[nH]2)cc1 | -1.5
CCOC(=O)c1cn2nc(Oc3ccc(C#N)cc3)ccc2n1 | -0.96
CCOC(=O)/C(C#N)=N/OC(=O)c1c(-c2c(Cl)cccc2Cl)noc1C | 1.9
SMILES | Dicer processing
Cc1ccc(Nc2nc3ccccc3s2)c(C)c1 | 0.88
O=C(COc1ccc(Cl)cc1)NC1CCSC1=O (stereo not drawn) | 0.2
CSc1nnc2c(n1)OC(c1ccccc1OCC(=O)O)Nc1ccccc1-2 (stereo not drawn) | 4.5*
COc1nc(NCC(C)C)nc(Oc2ccc(=O)[nH]n2)n1 | -0.42
O=c1c(=O)n2c(nn1Cc1ccccc1Cl)sc1ccccc12 | -1.3
O=C1C(Oc2ccccc2)C(c2ccc3c(c2)OCO3)N1C1CCCC1 (stereo not drawn) | -0.03
O=C1C2ON(c3ccccc3)C(c3ccccc3O)C2C(=O)N1c1ccccc1 (stereo not drawn) | 0.25
Cc1oc2c(F)c(F)c(F)c(F)c2c1/C(N)=N/O | -0.45
Cc1[nH]nc2c1C1=C(C(=O)CC(C)(C)C1)C(c1ccc(N(C)C)cc1)N2 (stereo not drawn) | 2.2
Brc1ccc(CN2CCN(Cc3c[nH]c4ccccc34)CC2)cc1 | 2.7
O=C(O)c1cc(-c2ccco2)nc2cc3ccccc3cc12 | 1.2
O=C1CC(c2cccc(Cl)c2)Cc2nc(N3CCc4ccccc43)ncc21 (stereo not drawn) | -0.39
O=[N+]([O-])c1ccc(Oc2ccc(Cl)cc2Cl)cc1C(F)(F)F | 0.22
COc1cc2nc(C(C)(C)C)oc(=O)c2cc1OC | 4.1*
COCCOC(=O)C1=C(C)Nc2nc3ccccc3n2C1c1ccc(F)cc1 (stereo not drawn) | -0.77
NC(=S)N/N=C/Cc1nnnn1-c1ccc(-c2ccccc2)cc1 | 3.2*
CCOC(=O)C1=NNC2C(=O)N(c3ccccc3)C(=O)C12 (stereo not drawn) | 0.66
COc1ccc(OCC(O)CNC(=O)Nc2ccc(OCc3ccccc3)cc2)cc1 (stereo not drawn) | -0.86
O=C(CSc1ncn[nH]1)Nc1ccc(F)cc1 | -0.99
Cc1ccc(C(=O)O)cc1N1C(=O)CCC1=O | 4.7*
N/C(=N\NS(=O)(=O)c1ccccc1)c1ccc(C(F)(F)F)cn1 | -0.85
CC(=O)OCC(=O)[C@@]12N=C(C)O[C@@H]1C[C@H]1[C@@H]3CCC4=CC(=O)C=C[C@]4(C)[C@H]3[C@@H](O)C[C@@]12C | 2.1
CCOC(=O)c1sc2nc[nH]c(=O)c2c1C | 4.2*
CCCCOc1ccc(C2c3c(oc4ccccc4c3=O)C(=O)N2c2ccccn2)cc1 (stereo not drawn) | 2.3
CCCCN1C(=O)C2(/C(=C(/O)c3ccc4c(c3)CC(C)O4)C(=O)C(=O)N2CCOC)c2ccccc21 (stereo not drawn) | 4.9*
SMILES | Dicer processing
Cc1cc(C)c(C(=O)CC2(O)C(=O)N(C)c3ccccc32)c(C)c1 (stereo not drawn) | -0.57
O=C(Oc1cccc2cccnc12)c1ccccc1 | -0.08
CCOC(=O)C1=C(C)Nc2nc3ccccc3n2C1c1ccc(O)cc1 (stereo not drawn) | -0.38
COCCOC(=O)C1=C(C)NC2=C(C(=O)CC(C)(C)C2)C1c1ccccc1Cl (stereo not drawn) | 0.18
Cc1ccc(S(=O)(=O)n2nc(C)cc2C)cc1 | 0.88
Cc1nnc(NC(=O)Oc2ccccc2)s1 | -1
Fc1ccc(Nc2ncnc3c2oc2ccccc23)cc1 | 1.1
